Measured values as given in PubChem BioAssay AID624330 (Southern Research Specialized Biocontainment Screening …, 2012).
Screen size: about 340,000 compounds; about 2,100 (0.62%) were called active.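 The calls were made as follows: active = first-screen hits whose inhibition reached a set limit at any dose in the follow-up dose series; inconclusive = inhibition above the set first-screen limit but never retested; inactive = the rest.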 These entries were drawn from the full list. Potency and affinity values are given separately.

Biological target: Rac GTPase-activating protein 1 (Homo sapiens) (UniProt Q9H0H5)
Assay: MgcRacGAP GTPase-activating activity inhibitors, confirmation, biochemical, ADP Hunter fluorescence, primary and confirmatory (AID 624330);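 also: fluorescence reports GDP produced by GAP-driven GTP hydrolysis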
Details: MgcRacGAP-stimulated Rac1 GTP hydrolysis, at 30 µM, hits give high values, GST-tagged Rac1 F28L mutant substrate

Chain of Rac GTPase-activating protein 1 (Homo sapiens) (Q9H0H5 whole entry, looked up): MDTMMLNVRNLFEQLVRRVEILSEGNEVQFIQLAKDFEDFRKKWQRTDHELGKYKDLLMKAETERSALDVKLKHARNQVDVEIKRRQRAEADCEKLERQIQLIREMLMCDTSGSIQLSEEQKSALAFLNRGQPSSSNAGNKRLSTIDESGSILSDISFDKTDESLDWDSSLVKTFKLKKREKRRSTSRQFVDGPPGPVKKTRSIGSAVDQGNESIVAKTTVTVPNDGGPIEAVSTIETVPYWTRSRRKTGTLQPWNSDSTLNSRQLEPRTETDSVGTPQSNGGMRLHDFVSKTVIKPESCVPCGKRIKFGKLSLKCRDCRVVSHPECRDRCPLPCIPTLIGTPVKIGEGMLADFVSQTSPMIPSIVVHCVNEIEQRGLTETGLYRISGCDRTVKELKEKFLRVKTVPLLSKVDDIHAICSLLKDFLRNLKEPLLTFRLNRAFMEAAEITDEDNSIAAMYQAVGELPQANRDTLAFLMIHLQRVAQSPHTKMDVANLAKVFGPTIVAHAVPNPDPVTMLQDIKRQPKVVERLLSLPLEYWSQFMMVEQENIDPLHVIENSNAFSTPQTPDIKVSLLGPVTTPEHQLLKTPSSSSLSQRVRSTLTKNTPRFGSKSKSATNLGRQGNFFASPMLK

inhibition, inactive:
COc1cccc(OC)c1C(=O)OCC(=O)N1CCC(Cc2ccccc2)CC1 -0.57%
CCOC(=O)/C=C/C(=O)OCC(=O)N1CCN(C(=O)c2ccco2)CC1 8.47%
COc1cc(/C=C/C(=O)OCC(=O)N2CCCc3ccccc32)ccc1OCC#N 6.56%
COc1ccccc1C(=O)OCC(=O)N1CCC(Cc2ccccc2)CC1 6.97%
COc1cc(/C=C/C(=O)OCC(=O)N2CCCc3ccccc32)ccc1OC(F)F 1.81%
O=C(/C=C/c1cccc([N+](=O)[O-])c1)OCC(=O)N1CCN(C(=O)c2ccco2)CC1 4.32%
COc1ccccc1OCC(=O)N1CC2(C)CC1CC(C)(C)C2 (stereo unspecified) 8.14%
COc1ccc(/C=N/OCC(=O)N2CC3(C)CC2CC(C)(C)C3)cc1OC (stereo unspecified) 4.24%
Cc1ccc(-c2ccc(=O)n(CC(=O)NCCN(CC(C)C)CC(C)C)n2)cc1 8.51%
O=C1C(CO)C(CO)C(CO)C1CO (stereo unspecified) -2.59%
CNCCCc1[nH]nc(N)c1C#N 9.11%
CCN(CC(=O)Nc1c(F)cccc1F)C(=O)c1cn2ccccc2n1 2.69%
Cc1ccn2cc(CCNC(=O)c3ccc(Br)o3)nc2c1 13.4%
O=S(=O)(CCc1nc2ccccc2s1)c1ccc2ccccc2c1 18.8%
CCN(CC)S(=O)(=O)c1ccc(NN)nc1 -5.75%
COc1ccc(/C=C/C(=O)OCC(=O)N2CCCCCC2)cc1OC 0.54%
COc1cc(/C=C/C(=O)OCC(=O)N2CCN(S(=O)(=O)c3ccc(C)cc3C)CC2)ccc1OC(F)F 5.89%
COc1cc(/C=C/C(=O)OCC(=O)N2CCCC2)cc(OC)c1OC 4.39%
COc1ccc(/C=C/C(=O)OCC(=O)N2CCN(S(=O)(=O)c3ccc(C)cc3C)CC2)cc1OC -0.78%
COc1cc(C(=O)O)nc(OC)n1 0.97%
CCOC(=O)c1nn(-c2ccc(Cl)cc2)c(=O)c(C#N)c1C 5.44%
O=C(O)CNC(=O)c1ccc(Oc2c(F)c(F)c(Oc3ccc(C(=O)NCC(=O)O)cc3)c(F)c2F)cc1 -1.5%
N#CCSc1nnc2sc3ccccc3n12 5.4%
O=S(=O)(O)c1nnc2sc3ccccc3n12 7.48%
O=S(=O)(Cc1ccccc1)N1CCN(Cc2ccc3c(c2)OCO3)CC1 4.33%
Cc1cccc(NC(=O)C2C3C=CC(C4CC34)C2C(=O)O)c1 (stereo unspecified) 10%
